PubChem BioAssay AID431 (Sanford-Burnham Center for Chemical Genomics, 2006)
In all, about 63,000 compounds went through this assay and about 1,100 (1.7%) were called active. What follows is part of a selection rich in actives, with near analogues and random picks from the rest. Potency and affinity values are given separately. Values without a mark were called inactive.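 The calls were made as follows: active = compounds whose percent cytotoxicity in the single-dose primary screen, scaled between solvent and toxic-drug controls, exceeds 50; inactive = the rest.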

assay: viability loss of HPDE-C7K cells – cell-based, fluorescence, HTS, primary screen (AID 431); settings: HPDE-C7K KRASV12 cells, Alamar Blue viability, 48 h; at 10 µM; hits give high values;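 also: 0% = DMSO solvent wells and 100% = doxorubicin-treated wells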

Q: Which cytotoxicity does the source give for `CCOc1ccccc1NC(=O)C1CCCN(S(=O)(=O)c2cccc3cccnc23)C1` (stereo unspecified) here?
A: The cytotoxicity was 26.1%.

Q: For `COc1ccc(-n2nnnc2-c2cccc(OC)c2)cc1`, which cytotoxicity is on record?
A: The cytotoxicity was 60.7% (active).

Q: Which cytotoxicity does the source give for `NC(=O)c1c(NC(NC(=O)c2ccco2)(C(F)(F)F)C(F)(F)F)sc2c1CCCC2` here?
A: Its cytotoxicity is 51.3% (active).

Q: With `CCN(CC)C(=O)Oc1ccc2c(=O)c(-c3ccccc3)coc2c1` as the compound, how does the cytotoxicity read?
A: Its cytotoxicity is -28%.

Q: For `CCn1ncc(C2=NOC(C(=O)NCc3ccccc3)C2)c1C` (stereo unspecified), which cytotoxicity is on record?
A: The cytotoxicity was 48.7%.

Q: For `COc1ccc(C2C(C(C)=O)=C(O)C(=O)N2C)c(OC)c1` (stereo unspecified), which cytotoxicity is on record?
A: The cytotoxicity was 18.5%.

Q: For `CCn1c2ccccc2c2cc(C3C(C#N)=C(C)NC(C)=C3C#N)ccc21`, which cytotoxicity is on record?
A: The cytotoxicity was 7.6%.

Q: Which cytotoxicity does the source give for `COc1ccc(Nc2nc(N3CCCC3)c3ccccc3n2)cc1` here?
A: The cytotoxicity was 22.5%.

Q: Which cytotoxicity does the source give for `COc1ccc(C(=O)Oc2c(CN3CCOCC3)cc(Cl)c3cccnc23)cc1OC` here?
A: Its cytotoxicity is 13.7%.

Q: With `Cc1cc(C)c2c(CC(=O)N(CCC#N)Cc3cccnc3)coc2c1` as the compound, how does the cytotoxicity read?
A: The cytotoxicity was -1.9%.

Q: Which cytotoxicity does the source give for `COc1cccc(-c2nnc3n2N=C(c2cccc(Br)c2)CS3)c1` here?
A: Its cytotoxicity is -14.8%.

Q: Which cytotoxicity does the source give for `CCOC(=O)CNC(=O)Nc1cc(C(C)(C)C)nn1-c1ccccc1` here?
A: The cytotoxicity was -5.3%.

Q: Which cytotoxicity does the source give for `COc1ccc2c(c1OC)C(=O)N1c3ccccc3C(=O)N(c3ccccc3F)C21` (stereo unspecified) here?
A: The cytotoxicity was 53.2% (active).

Q: Which cytotoxicity does the source give for `Cc1ccccc1NS(=O)(=O)c1ccc2[nH]cc(C(=O)NCCCN3CCOCC3)c(=O)c2c1` here?
A: Its cytotoxicity is 3.9%.

Q: Which cytotoxicity does the source give for `CCOc1ccc(C2C=C(c3ccc(C)cc3)Nc3nnnn32)cc1` (stereo unspecified) here?
A: The cytotoxicity was -11%.

Q: With `CC(C)Oc1ccccc1C1CC(=O)Nc2cc3c(cc21)OCO3` (stereo unspecified) as the compound, how does the cytotoxicity read?
A: The cytotoxicity was 42.7%.

Q: For `Cc1ccc(C2(C)NC(=O)N(CC(=O)Nc3ccc4c(c3)OCO4)C2=O)cc1` (stereo unspecified), which cytotoxicity is on record?
A: Its cytotoxicity is -4.8%.

Q: For `COc1ccc(CNC(=O)c2cc(-n3cnnc3)ccc2Cl)cc1`, which cytotoxicity is on record?
A: The cytotoxicity was -0.7%.

Q: With `COc1cc(Nc2cc(C)nc3nc(C)nn23)cc(OC)c1OC` as the compound, how does the cytotoxicity read?
A: The cytotoxicity was -6%.

Q: For `COc1ccc(NC(=O)C2CCN(S(=O)(=O)c3ccc(C)cc3)CC2)cc1OC`, which cytotoxicity is on record?
A: The cytotoxicity was -26.5%.

Q: For `C=CCOC(=O)c1[nH]c2c(c1C)C(=O)CC(c1cc(OC)c(OC)c(OC)c1)C2` (stereo unspecified), which cytotoxicity is on record?
A: The cytotoxicity was -9.9%.

Q: For `O=C(Nc1ccc2oc(-c3cccnc3)nc2c1)c1cccnc1`, which cytotoxicity is on record?
A: Its cytotoxicity is 3.2%.

Q: Which cytotoxicity does the source give for `O=C(CSc1nnnn1C1CCCCC1)NCCc1ccccc1` here?
A: The cytotoxicity was 4.8%.

Q: For `CC1(C)NC(=O)N(CC(O)COc2ccccc2C(=O)N2CCCCC2)C1=O` (stereo unspecified), which cytotoxicity is on record?
A: Its cytotoxicity is -30.9%.

Q: With `Cc1nc(-c2ccc(C(=O)O)cc2)cs1` as the compound, how does the cytotoxicity read?
A: The cytotoxicity was -9.4%.

Q: Which cytotoxicity does the source give for `CCc1[nH]c(C)c(C(C)=O)c1C` here?
A: The cytotoxicity was 65.5% (active).

Q: Which cytotoxicity does the source give for `Cc1noc(C)c1COC(=O)C1CC(O)CN1S(=O)(=O)c1ccc(Cl)cc1` (stereo unspecified) here?
A: The cytotoxicity was -5.6%.

Q: For `COc1ccc2cc(CN(Cc3ccco3)C(c3nnnn3C3CCCCC3)C(C)C)c(=O)[nH]c2c1` (stereo unspecified), which cytotoxicity is on record?
A: The cytotoxicity was 1.3%.

Q: For `COc1cc(NC(=O)c2ccc(COc3ccccc3Br)o2)cc(OC)c1OC`, which cytotoxicity is on record?
A: Its cytotoxicity is 68.9% (active).

Q: Which cytotoxicity does the source give for `Cc1ncoc1C(=O)Nc1ccc(Oc2ccccc2)cc1` here?
A: The cytotoxicity was -7.3%.

Q: For `CCN(CC)CCNC(=O)c1cc2c(=O)n(C)c3ccccc3c2n1C`, which cytotoxicity is on record?
A: The cytotoxicity was -20%.

Q: Which cytotoxicity does the source give for `Cc1nnc2sc(-c3cc4ccccc4o3)nn12` here?
A: Its cytotoxicity is 8.5%.

Q: Which cytotoxicity does the source give for `CCOC(=O)CC1=C(C(=O)OCC)C(c2ccc(OC)c(OC)c2)C(C#N)=C(N)O1` (stereo unspecified) here?
A: The cytotoxicity was 5.7%.

Q: For `COc1ccc(C(=O)N2CCCC(c3nc(-c4cccs4)no3)C2)cc1` (stereo unspecified), which cytotoxicity is on record?
A: The cytotoxicity was 3%.

Q: With `CCOc1ccccc1NC(=O)CSc1nnnn1-c1ccc(C(=O)OC)cc1` as the compound, how does the cytotoxicity read?
A: The cytotoxicity was 0.9%.

Q: For `Cc1nc(NC2=NCN(Cc3ccc4c(c3)OCO4)CN2)nc2ccccc12`, which cytotoxicity is on record?
A: Its cytotoxicity is 15.2%.

Q: Which cytotoxicity does the source give for `Cc1cccc(Nc2nc(N)nc(CN3CCN(c4ccccc4)CC3)n2)c1` here?
A: The cytotoxicity was -21.7%.

Q: For `O=C(Cn1ncc2c(=O)oc3ccccc3c21)N1CCN(C(=O)c2ccco2)CC1`, which cytotoxicity is on record?
A: Its cytotoxicity is 0.4%.

Q: Which cytotoxicity does the source give for `COc1cccc(NC(=O)c2oc3ccccc3c2NC(=O)C(C)(C)C)c1` here?
A: Its cytotoxicity is 17.5%.

Q: Which cytotoxicity does the source give for `COc1cc(C2Nc3cccc4cccc(c34)N2)cc(OC)c1O` here?
A: The cytotoxicity was 41.5%.

Q: Which cytotoxicity does the source give for `CCOc1cc(N2CCOCC2)c(OCC)cc1NC(=O)COc1cccc2cccnc12` here?
A: Its cytotoxicity is 51% (active).

Q: With `Cc1nn(Cc2ccc(C(=O)NC3CCCCC3)o2)c(C)c1Br` as the compound, how does the cytotoxicity read?
A: The cytotoxicity was 10.5%.

Q: With `CCC1Oc2ccc(C)cc2N(CC(=O)NCCC2=CCCCC2)C1=O` (stereo unspecified) as the compound, how does the cytotoxicity read?
A: Its cytotoxicity is 0%.

Q: For `O=C(O)CCN(CCC(=O)O)S(=O)(=O)c1ccccc1`, which cytotoxicity is on record?
A: The cytotoxicity was -5.5%.

Q: For `CCN(CC(=O)Nc1ccc2c(c1)OCCO2)Cc1cc(=O)oc2c(C)c(C)ccc12`, which cytotoxicity is on record?
A: Its cytotoxicity is 9.3%.

Q: Which cytotoxicity does the source give for `O=S(=O)(Nc1ccc(S(=O)(=O)N2CCCCC2)cc1)c1cccs1` here?
A: Its cytotoxicity is -10.1%.

Q: Which cytotoxicity does the source give for `COc1ccc(NC(=O)CNCCC2=CCCCC2)cc1` here?
A: The cytotoxicity was -7.1%.

Q: Which cytotoxicity does the source give for `CCCCOCCCNC(=O)COc1ccccc1` here?
A: The cytotoxicity was -4%.

Q: Which cytotoxicity does the source give for `CCc1ccc(OCc2nc(-c3ccccn3)no2)c(Br)c1` here?
A: The cytotoxicity was 30.6%.

Q: Which cytotoxicity does the source give for `CCn1ncc(C2=NOC(C(=O)NCc3ccc(OC)cc3)C2)c1C` (stereo unspecified) here?
A: Its cytotoxicity is 23.7%.

Q: Which cytotoxicity does the source give for `CCOC(=O)C(C)Sc1nc(-c2cccs2)ccc1C#N` (stereo unspecified) here?
A: Its cytotoxicity is 59.5% (active).

Q: Which cytotoxicity does the source give for `O=C(c1ccco1)N1CCN(c2c(-c3ccccc3)c3cc(Cl)ccc3[nH]c2=O)CC1` here?
A: Its cytotoxicity is 81.6% (active).

Q: Which cytotoxicity does the source give for `COc1ccc(C2=CC(c3ccc(C)cc3)n3nnnc3N2)cc1` (stereo unspecified) here?
A: Its cytotoxicity is -4.4%.

Q: With `CCCc1ccc(Oc2cn[nH]c2-c2ccc(O)cc2O)cc1` as the compound, how does the cytotoxicity read?
A: Its cytotoxicity is 29.1%.

Q: For `CC1CCCN(CCCNC(=O)c2coc3nc4ccccc4nc23)C1` (stereo unspecified), which cytotoxicity is on record?
A: Its cytotoxicity is 9.2%.

Q: Which cytotoxicity does the source give for `Cc1c(-c2nc(N)nc(Nc3ccc(F)cc3)n2)oc2ccccc12` here?
A: The cytotoxicity was 12%.

Q: With `CCOC(=O)c1c(C)[nH]c(C(=O)CSc2nnnn2-c2ccccc2)c1C` as the compound, how does the cytotoxicity read?
A: Its cytotoxicity is -2.7%.

Q: Which cytotoxicity does the source give for `O=C(Nc1nc2c(s1)CCc1ccccc1-2)c1ccco1` here?
A: Its cytotoxicity is 5.1%.

Q: With `Cc1cc(C)c(C#N)c(N2CCCC(C(N)=O)C2)n1` (stereo unspecified) as the compound, how does the cytotoxicity read?
A: Its cytotoxicity is -4.9%.

Q: For `CCOC(=O)CSc1nc2cc(C)ccc2cc1C#N`, which cytotoxicity is on record?
A: The cytotoxicity was -2.4%.

Q: For `Cc1c(C(=O)OCCOC(C)C)[nH]c2c1C(=O)CC(C)(C)C2`, which cytotoxicity is on record?
A: The cytotoxicity was -19.6%.
